SMN2 splice up: qHTS Assay for Enhancers of SMN2 Splice Variant Expression; HEK293 SMN2-luciferase splicing reporter, luminescence, 30-36 h; Potency, µM (highest dose often 46.1 µM), for the others: at the top dose activity change, positive = activation, hits mostly activators; 210,000 tested, 2.8% active; AID 1458, 2008; also: % of control where 0% means no effect; nearly all actives have a fitted effect of over 55% in size
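qHTS luciferase splicing reporter: luminescence rises when SMN2 exon 7 is included in transfected HEK293 cells. Compound exposure lasted 30-36 h at 37C, with 4.5 mM final sodium butyrate as control, followed by a ONE-Glo read.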
ELG1 genotox: qHTS screen for small molecules that induce genotoxicity in human embryonic kidney (HEK293T) cells expressing luciferase-tagged ELG1. HEK293T ELG1-luciferase reporter, luminescence, 16 h. Potency, µM (series often up to 46 µM), for the others: at the highest dose activity change, positive = activation, hits mostly activators. 330,000 tested, 1.3% active. AID 504466, 2011; also: % of control where 0% means no effect; nearly all actives have a fitted effect of over 60% in size
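HEK293T cells expressing luciferase-tagged ELG1 were exposed to compound or DMSO vehicle for 16 hr at 37 °C and 5% CO2. Luciferase activity was then measured with ONE-Glo after 30 min at room temperature.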
NPC1 prom act: qHTS Assay for NPC1 Promoter Activators; Huh7 NPC1 promoter luciferase reporter, 24 h; Potency, µM (doses to about 9.22 µM), for inactives: at the top dose activation, most hits filed as activators; 320,000 tested, 2.4% active; AID 485313, 2010; also: % of control where 0% means no effect; nearly all actives have a fitted effect of over 60% in size
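In 1536-well qHTS, Huh7 cells harboring an NPC1 promoter–luciferase construct received compound for 24 h; activation was quantified by luminescence following luciferase reagent addition.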
FLuc counter: qHTS profiling assay for firefly luciferase inhibitor/activator using purifed enzyme and Km concentrations of substrates (counterscreen for miR-21 project). Potency, µM (top dose mostly 57.5 µM), inactives show top-dose activity change, negative = inhibition, usual class: inhibitors. Luciferin 4-monooxygenase (Photinus pyralis), P08659. 360,000 tested, 6.9% active. purified FLuc, Km substrates, luminescence inhibition;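 also: plate controls were vehicle for no effect and reference inhibitor for full effect; nearly all actives have a fitted effect of over 55% in size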
Target sequence (P08659 whole entry, looked up): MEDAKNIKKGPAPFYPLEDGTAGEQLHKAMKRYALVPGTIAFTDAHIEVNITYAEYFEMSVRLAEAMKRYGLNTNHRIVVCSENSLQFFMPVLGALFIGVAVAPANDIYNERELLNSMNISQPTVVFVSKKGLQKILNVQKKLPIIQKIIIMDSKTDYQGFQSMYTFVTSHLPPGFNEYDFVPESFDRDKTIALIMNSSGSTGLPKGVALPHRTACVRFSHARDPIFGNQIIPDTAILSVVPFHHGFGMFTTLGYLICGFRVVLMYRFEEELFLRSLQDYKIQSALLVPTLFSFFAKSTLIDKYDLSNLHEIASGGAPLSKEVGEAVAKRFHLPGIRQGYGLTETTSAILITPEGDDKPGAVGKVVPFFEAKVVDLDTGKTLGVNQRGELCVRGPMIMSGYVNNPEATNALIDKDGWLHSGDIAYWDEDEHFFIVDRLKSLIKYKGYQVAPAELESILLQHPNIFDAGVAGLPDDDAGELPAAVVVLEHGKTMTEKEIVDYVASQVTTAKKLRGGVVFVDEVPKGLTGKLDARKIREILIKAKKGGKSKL
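Biochemical qHTS of compounds, final roughly 60 µM downward over six points, against 10 nM purified firefly luciferase using Km concentrations of substrates (10 uM D-luciferin, 10 uM ATP) in Tris acetate pH 7.5 buffer; luminescence output.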
Rab9 prom act: qHTS Assay for Rab9 Promoter Activators. 320,000 tested, 2.8% active. Huh7 Rab9 promoter-luciferase reporter, luminescence, 24 h. Potency, µM (highest dose often 9.22 µM), inactives show top-dose activation, negative = inhibition, usual class: activators; also: % of control where 0% means no effect; nearly all actives have a fitted effect of over 60% in size
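Huh7 cells stably carrying a Rab9 promoter-luciferase reporter, 1500 cells per well in OP-MEM I with 10% FBS, treated with compound 24 hours at 37C. Luciferase activity read by luminescence after 10 minutes with Amplite reagent.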
ELG1 repair inh: qHTS screen for small molecules that inhibit ELG1-dependent DNA repair in human embryonic kidney (HEK293T) cells expressing luciferase-tagged ELG1; HEK293T ELG1-luciferase reporter, luminescence, 16 h; DNA damage induced by 5-fluorouridine; Potency, µM (titrated, usually from 46.1 µM), inactives show top-dose activity change, negative = inhibition, hits mostly inhibitors; 330,000 tested, 2.3% active; AID 504467, 2011; also: % is scaled to controls: 0 for no effect and ±100 for the full control effect; nearly all actives have a fitted effect of over 55% in size
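Cells (2,000 per well) received 5-fluorouridine plus test compound or DMSO and were incubated 16 hr at 37 °C, 5% CO2. Luciferase activity was read by luminescence 30 min after ONE-Glo addition; signal suppression marked inhibition of damage-induced ELG1 function.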
ELG1-Luc inh: HTS assay for small molecules that inhibit ELG1-dependent DNA repair in human embryonic kidney (HEK293T) cells expressing luciferase-tagged ELG1: Hit Confirmation | Potency, µM (highest dose often 46.1 µM), for the others: at the highest dose activity change, negative = inhibition, hits mostly inhibitors | AID 624248, 2012 | shares compounds with ELG1 repair inh | HEK293T ELG1-luciferase levels, luminescence; cells co-treated with 5-fluorouridine | 670 tested, 68% active; also: % is scaled to controls: 0 for no effect and ±100 for the full control effect; nearly all actives have a fitted effect of over 55% in size
ELG1 MMS Luc: confirmation of human ELG1 repair inhibitors, MMS stimulated; shares compounds with ELG1 repair inh; HEK293T luciferase-tagged ELG1 level, MMS stimulated; Potency, µM (highest dose often 46.1 µM), without a hit: at the highest dose activity change, negative = inhibition, most hits filed as inhibitors; 670 tested, 53% active; also: % is scaled to controls: 0 for no effect and ±100 for the full control effect; nearly all actives have a fitted effect of over 60% in size
ELG1 5-FU: qHTS screen for small molecules that inhibit ELG1-dependent DNA repair: Hit Confirmation with 5FU Viability | Potency, µM (highest dose often 46.1 µM), for the others: at the highest dose activity change, negative = viability loss, hits mostly cytotoxic | shares compounds with ELG1 repair inh | cell viability with 5-FU, ELG1-dependent repair | 670 tested, under 10 active | AID 624250, 2012;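 also: ELG1-luc HEK293T cells cotreated with 5-fluorouridine at 10 µM final; viability measured 16 h after compound addition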
ELG1 MMS viab: qHTS screen for small molecules that inhibit ELG1-dependent DNA repair: Hit Confirmation with MMS Viability | shares compounds with ELG1 repair inh | Cell viability with MMS, ELG1-dependent DNA repair | Potency, µM (series often up to 46.1 µM), for the others: at the highest dose activity change, negative = viability loss, actives largely listed as cytotoxic | 670 tested, 33% active | AID 624251, 2012;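 also: ELG1-luc HEK293T cells co-treated with 10 µM MMS; viability read 16 h after compound addition; % is scaled to controls: 0 for no effect and ±100 for the full control effect; nearly all actives have a fitted effect of over 60% in size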
Cell viab unstim: qHTS screen for small molecules that inhibit ELG1-dependent DNA repair: Hit Confirmation with Unstimulated Viability Assay | shares compounds with ELG1 repair inh | cell viability counter-screen, unstimulated, luminescence | Potency, µM (doses to about 45.9 µM), for inactives: top-dose activity change, negative = loss of viability, hits mostly cytotoxic | 900 tested, 8% active | AID 624252, 2012;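 also: compound exposure lasted 16 hours before reading; % is scaled to controls: 0 for no effect and ±100 for the full control effect; nearly all actives have a fitted effect of over 55% in size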
Numbers without * were called inactive; ? = inconclusive; nt = no result shown. Compounds with a hit are over-represented: about 9.2% of the library has one in this group of screens. Calls follow the shape of the dose curve; as a rule, active = well fitted curve in the direction sought with a large enough effect; inconclusive = small, poorly fitted or top-dose-only effect, or another doubt; inactive = no such curve, though single readings can be large; an effect the other way counts as inactive or inconclusive. Potency is read from the fitted curve at half-maximal effect.

SMILES | SMN2 splice up | ELG1 genotox | NPC1 prom act | FLuc counter | Rab9 prom act | ELG1 repair inh | ELG1-Luc inh | ELG1 MMS Luc | ELG1 5-FU | ELG1 MMS viab | Cell viab unstim
CN1CCCN(C(=O)c2ccccc2Cl)CC1 | nt | -2% | -3% | -2% | 4% | 1% | nt | nt | nt | nt | nt
Cc1ccc(NC(=O)CSc2nnnn2C2CC2)cc1S(=O)(=O)N1CCOCC1 | nt | -3% | 1% | 1% | -7% | -7% | nt | nt | nt | nt | nt
O=C(N/N=C/c1cc(Br)ccc1OC(=O)c1ccc(Br)cc1)c1ccncc1 | nt | -5% | -34% | -12% | -31% | 4.1µM* | ? | 16µM* | -2% | ? | -5%
N#C/C(=C(/O)c1ccc([N+](=O)[O-])s1)c1nc2ccccc2[nH]1 | nt | -9% | -24% | -17% | -37% | 2.1µM* | ? | 0.79µM* | -10% | 0.89µM* | ?
Cc1ccc(SCC(=O)NC2CCS(=O)(=O)C2)cc1C (configuration not stated) | nt | -1% | -2% | -1% | 1% | 0% | nt | nt | nt | nt | nt
